Our source for the Potency values is PubChem BioAssay (Tox21).

Molecules are shown by their SMILES. Values joined by “and” are separate entries in the source; they are usually repeats but may differ in a detail not shown here. Identical values can stand only once. Inconclusive results are not listed. Where a call stands in place of a potency, no number is given. Some compounds were tested as several samples or in several runs, with calls that do not always agree. Active and inactive are the calls of the source. Unless noted, the call rests on the fitted dose curve; in most records, active means well fitted cell-killing curve with a large enough effect in the repeat runs; inconclusive means weak or mixed curves; inactive means flat fitted curve, though single readings scatter.
Potency means the concentration at half of the fitted maximal effect.

Chain of Estrogen receptor (Homo sapiens) (P03372 whole entry, looked up): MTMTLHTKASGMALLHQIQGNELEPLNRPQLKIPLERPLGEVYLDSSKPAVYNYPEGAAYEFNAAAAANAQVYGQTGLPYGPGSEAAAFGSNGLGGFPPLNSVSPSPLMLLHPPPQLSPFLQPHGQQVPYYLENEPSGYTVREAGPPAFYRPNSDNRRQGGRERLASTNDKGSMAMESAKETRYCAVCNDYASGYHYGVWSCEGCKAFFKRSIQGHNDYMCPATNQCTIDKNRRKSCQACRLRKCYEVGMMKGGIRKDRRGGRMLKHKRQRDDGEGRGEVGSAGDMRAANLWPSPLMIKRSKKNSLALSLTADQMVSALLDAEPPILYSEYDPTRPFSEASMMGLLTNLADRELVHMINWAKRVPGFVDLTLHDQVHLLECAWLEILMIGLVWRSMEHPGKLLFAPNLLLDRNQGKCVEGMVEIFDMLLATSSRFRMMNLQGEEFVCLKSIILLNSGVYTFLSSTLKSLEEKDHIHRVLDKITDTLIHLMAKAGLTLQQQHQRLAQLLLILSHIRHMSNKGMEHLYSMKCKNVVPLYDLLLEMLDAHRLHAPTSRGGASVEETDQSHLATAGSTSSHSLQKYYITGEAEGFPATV

Test system in one experiment: not listed separately
Put plainly: qHTS assay to identify small molecule antagonists of the estrogen receptor beta (ER-beta) signaling pathway - cell viability counter screen (AID 1259382). Further: nearly all actives have a fitted effect of over 55% in size. As to conditions: ER-beta-UAS-bla HEK293T viability, CellTiter-Glo luminescence, 16 h; series mostly up to 92.4 µM. A digest of the protocol: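 CellTiter-Glo ATP luminescence measured after the LiveBLAzer read in the same wells; ER-beta-UAS-bla HEK293T cells, 16 hr compound treatment with 1nM 17-beta-estradiol agonist at 37C, 5% CO2.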
Take `c1ccc2c(c1)Oc1ccccc1S2`: the Potency result was “inactive”.
Still for that read-out and setting: the value for `Cc1cc2nc3c(=O)[nH]c(=O)nc-3n(C[C@H](O)[C@H](O)[C@H](O)CO)c2cc1C` was “inactive”.
As to `COC(=O)c1ccccc1`, the Potency result was “inactive”.
The same measure, in the same setting: the value for `CC(C)OC=O` was “inactive”.
Same read-out and setting: the value for `Cc1ccc(C(=O)c2cc(O)c(O)c([N+](=O)[O-])c2)cc1` was “inactive”.
On the same count and under the same terms, the entry for `O=C1c2cccc(O)c2C(=O)c2c(O)cccc21` is “inactive”.
With `C[Si](C)(C)O[Si](C)(C)C`, the Potency entry was “inactive”.
Consider `CN(C)C(=N)N=C(N)N`, for which the Potency entry is “inactive”.
Regarding `NNc1ccc(C(=O)O)cc1`, the Potency result is “inactive”.
For `CCCCCCCCCC(=O)OC`, the Potency entry was “inactive”.
Still for that read-out and setting: the value for `O=C(/C=C/C=C/c1ccc2c(c1)OCO2)N1CCCCC1` was “inactive”; that for `COC(=O)Nc1nc2ccc(S(=O)c3ccccc3)cc2[nH]1` (centres undefined) was “inactive”.
Same read-out and setting: the entry for `S=C(NC1CCCCC1)NC1CCCCC1` is “inactive”.
The same measure, in the same setting: the entry for `O=C(COc1ccc(Cl)cc1)N1CCN(Cc2ccc3c(c2)OCO3)CC1` is “inactive”.
As for `c1ccc(Nc2ccccc2)cc1`, the Potency entry was “inactive”.
Turning to `O=C(c1ccccc1)c1ccc(O)cc1O`, the Potency is 62.3 µM (active) and inactive.
Still for that read-out and setting: the entry for `CC(=O)CC/C=C(\C)CCC=C(C)C` is “inactive”; for `Nc1ccc(Cl)cc1Cl` it is “inactive”; for `Brc1cc(Oc2cc(Br)c(Br)c(Br)c2Br)c(Br)c(Br)c1Br` it is “inactive”.
The same measure, in the same setting: the entry for `CCCCOCCOCCO` is “inactive”.
On the same count and under the same terms, the entry for `CC(=O)O[C@]1(C(C)=O)CC[C@H]2[C@@H]3C=C(Cl)C4=CC(=O)[C@@H]5C[C@@H]5[C@]4(C)[C@H]3CC[C@@]21C` is “inactive”; for `CCCCOCCOCCOCCO` it is “inactive”; for `CC(C)(C)NC(=O)[C@H]1CC[C@H]2[C@@H]3CC[C@H]4NC(=O)C=C[C@]4(C)[C@H]3CC[C@]12C` it is “inactive”.
For the compound `CC(C)Oc1ccc2c(=O)c(-c3ccccc3)coc2c1`, the Potency result was “inactive”.

Another experiment concerns the target Estrogen receptor (Homo sapiens) (UniProt P03372). The experiment in a line: qHTS assay to identify small molecule agonists of the estrogen receptor alpha (ER-alpha) signaling pathway in the presence of an antagonist (AID 1259383; calls by dose curve; further: nearly all actives have a fitted effect of over 15% in size). As to conditions: VM7Luc4E2 cells, ERE-luciferase, +ICI-182,780, 22 h; series mostly up to 92.4 µM. A digest of the protocol: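 Luminescent ERE-luciferase reporter, VM7Luc4E2 cells (endogenous ER-alpha); 10.0nM ICI-182,780 final; 15-point compound titration; 22hr at 37C; ONE-Glo, 30min RT.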
For `CC(C)OC=O`, the Potency entry was “inactive”.
As for `c1ccncc1`, the Potency result was “inactive”.
In the case of `O=C(/C=C/C=C/c1ccc2c(c1)OCO2)N1CCCCC1`, the Potency entry is “inactive and 2.17 µM (active)”.
The same measure, in the same setting: the entry for `COC(=O)Nc1nc2ccc(S(=O)c3ccccc3)cc2[nH]1` (centres undefined) is “inactive”.
As for `CCC(C)(O)CCCC(C)C` (centres undefined), the Potency result was “inactive”.
Still for that read-out and setting: the entry for `Cn1cnc([N+](=O)[O-])c1Sc1ncnc2nc[nH]c12` is “inactive”.
On the same count and under the same terms, the value for `O=C(c1ccccc1)c1ccc(O)cc1O` was 19.7 µM (active) and 30.6 µM (active).
Still for that read-out and setting: the entry for `CC1=CC2C3CC(C=C3C)C2C1` (centres undefined) is “inactive”; for `CC(C)(C)NC(=O)[C@H]1CC[C@H]2[C@@H]3CC[C@H]4NC(=O)C=C[C@]4(C)[C@H]3CC[C@]12C` it is “inactive”; for `O=C1OC2(c3cc(Br)c(O)c(Br)c3Oc3c2cc(Br)c(O)c3Br)c2c(Cl)c(Cl)c(Cl)c(Cl)c21` it is “inactive”.
